Reference: PubChem BioAssay (NCI)
The panel holds about 83,000 compounds, 20% with a hit somewhere; the sample as a whole holds those more often.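 Single-dose data. Exposure time 48 hours. Values below 10 considered active.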 Calls of active or inactive are those of the source.

tested on: MDA-MB-468 breast; assay: NCI-60 one-dose screen, 48 h (100 = growth as untreated, 0 = no growth, -100 = all killed); details: 10 µM unless noted

| Compound | growth |
| --- | --- |
| O=c1[nH]c(=S)[nH]c2nc[nH]c12 | 100% (inactive) |
| CCOC(=O)/C=C1\S/C(=N\Nc2cc(=O)[nH]c3ccc(Br)cc23)N(c2ccccc2)C1=O | 56.1% (inactive) |
| COc1cc(/C=C/c2cc(/C=C/c3ccc(O)c(OC)c3)n(-c3c(Cl)cccc3Cl)c(=O)n2)ccc1O | 29.6% (inactive) |
| COc1cc2c(cc1OCCCOC1=C=C=C(c3ccc4c(c3)c3cc(-c5ccc(OCCCOc6cc7c(cc6OC)C(=O)N6CCC[C@H]6C=N7)cc5)ccc3n4S(=O)(=O)c3ccc(C)cc3)C=C1)N=C[C@@H]1CCCN1C2=O | -17% (active) |
| Cc1ccncc1NC=O | 107% (inactive) |
| O=C(CCl)Oc1ccc([N+](=O)[O-])cc1 | 112% (inactive) |
| CCn1cc(CNc2ccc(C(=O)Nc3ccc4ccccc4c3)cc2)c(C)n1 | 24.5% (inactive) |
| O=C1CCC/C=C\C[C@H]2C=C(Cl)C(=O)/C2=C/C[C@H](CCCCC(F)(F)F)OC(=O)CCC/C=C\C[C@H]2C=C(Cl)C(=O)/C2=C/C[C@H](CCCCC(F)(F)F)O1 | -72.2% [7.5 µM] (active) |
| CC(C)Sc1nc(-c2ccccc2)c(C#N)c(N2CCOCC2)n1 | 80.9% (inactive) |
| CC1=N[C@@H]2CN(C(=O)OC(C)(C)C)C[C@@H]2n2c1cc1ccccc1c2=O | 111% (inactive) |
| N#CC1CCc2c(c(-c3ccc4nc(N)sc4c3)nc3ccc4[nH]ncc4c23)C1 (stereo not given) | 21.4% (inactive) |
| C=C1C(=O)O[C@H]2[C@H]1CC/C(Cn1cc(-c3ccc(N)cc3)nn1)=C\CC[C@@]1(C)O[C@@H]21 | -44.8% (active) |
| Cc1cc(N2CCC(N3CCCC3)CC2)nc(/N=C(\N)Nc2ccc(Cl)c(Cl)c2)n1 | -81.4% (active) |
| COc1ccc(-c2nc3c(c(=O)n2C(C)=O)C(c2ccc(Cl)cc2)c2sc4c(Cl)cccc4c2O3)cc1 (stereo not given) | 5.77% (active) |
| NC(CCC(=O)NC(CS)C(=O)NCC(=O)O)C(=O)O (stereo not given) | 102% (inactive) |
| Clc1ccc(-c2nc(C(Cl)Cl)nc3cc(-c4ccccc4)nn23)cc1 | -33.8% (active) |
| CCCCC(=O)c1ccc(OC)cc1 | 85.2% (inactive) |
| Cn1cc(-c2ccc(-c3cn(C)c4ncccc34)[nH]2)c2cccnc21 | -23.7% (active) |
| N=c1c(S(=O)(=O)c2ccccc2)cc2c(=O)n3ccccc3nc2n1CC1CCCO1 (stereo not given) | 121% (inactive) |
| CCCCC1COc2cccc3c2N1C=C/C3=C\C(=O)N(C)c1ccccc1 (stereo not given) | 18.8% (inactive) |

| Compound | growth |
| --- | --- |
| Cc1ccc2[nH]c(=O)c3c(c2c1)OC(N)=C(C#N)C31C(=O)c2cccc3cccc1c23 (stereo not given) | 95.1% (inactive) |
| C=C1C(=O)O[C@H]2[C@H]1CC/C(COC(=O)NCc1c[nH]c3ccccc13)=C\CC[C@@]1(C)O[C@@H]21 | 48% (inactive) |
| COc1ccc2c(c1)O/C(=C/c1ccc(OCC(=O)Nc3ccc(S(N)(=O)=O)cc3)cc1)C2=O | 86.3% (inactive) |
| COc1cc(-c2csc(NC(=O)Nc3ccc(Cl)c(C(F)(F)F)c3)n2)cc(OC)c1OC | -12.7% (active) |
| O=C(CCCCCCN1CC(=O)N2[C@H](c3ccc(Cl)cc3)c3[nH]c4ccccc4c3C[C@@H]2C1=O)NO | 36.5% (inactive) |
| CCCN=C1NC(=O)/C(=C/c2nc(-c3ccc(OC)cc3)n3ccccc23)S1 | 101% (inactive) |
| COc1ccc2c(c1)C/C(=C\c1cc(-c3cc(OC)c(OC)c(OC)c3)n[nH]1)C2=O | 68.8% (inactive) |
| C/C(=C\C(=N\N=C(N)N)c1ccc(Cl)cc1)c1ccc(Cl)cc1 | -92.9% (active) |
| Clc1ccc(C(/C=C/c2sc(Cl)nc2Cl)=N/Nc2cc(Cl)cc(Cl)c2)cc1 | 107% (inactive) |
| CCOC(=O)c1c(C)oc2ncnc(Nc3ccc(NC(=O)Nc4ccc(CC)cc4)cc3)c12 | 128% (inactive) |
| COc1ccc(-c2cc(-c3ccc(Nc4nc(Nc5ccccc5)nc(Nc5ccc(Cl)cc5)n4)cc3)nc(N)n2)cc1 | 87.4% (inactive) |
| CC(CCC#N)(CCC#N)C(=O)c1ccccc1 | 106% (inactive) |
| C=C1C(=O)O[C@H]2[C@H]1CC/C(COC(=O)NCc1ccc(Cn3c(=O)sn(CCCCl)c3=O)cc1)=C\CC[C@@]1(C)O[C@@H]21 | -52% (active) |
| Cc1c(Cl)cccc1NC(=O)c1sc2nc3c(cc2c1N)CCCCCC3 | 26.5% (inactive) |
| CCOC(=O)/C(C#N)=C1/NNC(=Nc2cccnc2)S1 | 95.3% (inactive) |
| CCCCCCCCCCCCCCCCN(CC)CC | -85.3% (active) |
| CCN=c1sc2c(n1NC(=O)c1cc3ccc1CCc1ccc(cc1)CC3)C(=O)c1ccccc1C2=O | -33.7% (active) |
| NC(=S)Nc1cccc(O)c1 | 101% (inactive) |
| C1CN(SSN2CCOCC2)CCO1 | -66.4% [100 µM] (active) |
| CN1CCN(Cc2ccc(NC(=O)c3[nH]ncc3Nc3ncnc4[nH]ccc34)cc2)CC1 | -51.8% (active) |
